# Test results from PubChem BioAssay AID602449 (Sanford-Burnham Center for Chemical Genomics, 2012).
# Screen size: about 360,000 compounds; about 5,000 (1.4%) were called active.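 The calls were made as follows: active = inhibition of 50% or more, scaled per plate between neutral and stimulator controls; inactive = the rest.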 The entries come from a sample that favours actives as a whole.
# Experiment: mitochondrial permeability transition pore inhibitors, primary screen, biochemical, isolated mouse mitochondria, absorbance (AID 602449);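 also: 0% = DMSO wells given calcium and 100% = 1 mM EGTA wells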
# Conditions: Ca2+ swelling absorbance, 30 min, at 10 µM, stronger effect = higher value
row,SMILES,inhibition
1,O=C(CSc1nc2[nH]c(=O)[nH]c(=O)c2s1)Nc1cccc(F)c1,-0.6% (inactive)
2,Cc1ccc(S(=O)(=O)NCc2nc3ccccc3c(=O)n2N)cc1,1.2% (inactive)
3,CC(=O)N1c2ccc(S(=O)(=O)N3CCCC(C(=O)Nc4ccc(C)cc4C)C3)cc2CC1C (configuration not stated),0.4% (inactive)
4,O=C(C[C@H]1C[C@@H]2c3cc(NC(=O)C4CCC4)ccc3O[C@@H]2[C@H](CO)O1)NC1CCCCC1,-0.5% (inactive)
5,O=C(c1cccc(N2CCCC2=O)c1)N1CCOCC1,-0.5% (inactive)
6,Cc1ccc(C(=O)c2ccc(N3CCN(C)CC3)c([N+](=O)[O-])c2)cc1,0.6% (inactive)
7,CCOC(=O)N1CCN(C(=O)C2CCN(S(=O)(=O)c3cc(Cl)ccc3OCC)CC2)CC1,-0.2% (inactive)
8,CC(C)c1ccc(NC(=S)NC2CC3C=CC2C3)cc1 (configuration not stated),73.8% (active)
9,Cc1ccc(CN(CC(=O)NCC2CCCO2)S(=O)(=O)c2ccc(C)cc2)cc1 (configuration not stated),0.1% (inactive)
10,CN(N)c1nc(N2CCCC2)nc(N2CCCC2)n1,1.8% (inactive)
11,CCC(C(=O)NCc1ccc(OC)cc1)n1nc(C)n2c(cc3occc32)c1=O (configuration not stated),0.5% (inactive)
12,Cc1ccc2c(c1)C1CN(C)CCC1N2C(=O)c1ccccc1NS(=O)(=O)c1ccc(F)cc1C (configuration not stated),-0.2% (inactive)
13,CCCCCOC(=O)NCCOC(=O)Nc1ccc(C(=O)OCC)cc1,62.1% (active)
14,COc1ccc(NC(=O)C(CC(C)C)NC(=O)C2CCC(C)CC2)cc1 (configuration not stated),0.1% (inactive)
15,Cc1noc(C)c1COC(=O)c1cc2ccccc2cc1O,1% (inactive)
16,COc1cc(NS(=O)(=O)c2ccc(NC(=S)NC(=O)c3ccccc3)cc2)nc(OC)n1,-1.6% (inactive)
17,O=[N+]([O-])c1ccc(N=NNc2ccc([N+](=O)[O-])cc2)cc1,21.4% (inactive)
18,Cc1csc(NC(=S)Nc2cccc(Cl)c2)n1,64.4% (active)
19,CCOC(=O)C1=C(CC)Nc2ccccc2N=C1N,1.2% (inactive)
20,CN(c1ccccc1)S(=O)(=O)c1cccc(NC(=O)Cc2c(F)cccc2Cl)c1,18.1% (inactive)
21,N=c1n(Cc2ccc(Cl)cc2)c2ccccc2n1CC(O)c1ccco1 (configuration not stated),83.7% (active)

row,SMILES,inhibition
1,COc1ccc(CNC(=O)C(=O)N2CCC3(CC2)OCCN3S(=O)(=O)c2ccc(C)cc2)cc1,0.1% (inactive)
2,CCCCCCNCCn1cnc2c(N)ncnc21,-0.8% (inactive)
3,CCOc1cccc2c1OC1(CCCCC1)N1N=C(c3cccnc3)CC21 (configuration not stated),0.5% (inactive)
4,N/C(=N\OC(=O)Nc1ccc(Cl)c(Cl)c1)c1ncc(C(F)(F)F)cc1Cl,88.1% (active)
5,N#C[C@]1(S(=O)(=O)c2ccccc2)C[C@@H]2ON=C(c3cccc(Br)c3)[C@@H]2C1,72.4% (active)
6,Cc1c(S(=O)(=O)NC(C)c2ccccc2)c(=O)n(C)c(=O)n1C (configuration not stated),1.4% (inactive)
7,O=S1(=O)CC(NCc2ccccc2)C(Nc2ccc(Cl)cc2)C1 (configuration not stated),-0.2% (inactive)
8,CCc1ccc(C(=O)CSc2nnc(C)c(=O)[nH]2)cc1,0.8% (inactive)
9,Cc1ccc2nnn(Cc3cccc(C(C)(C)C)c3O)c2c1,93.7% (active)
10,CC(=O)c1c(C)[nH]c(C(=O)OCC(=O)Nc2c(C)cccc2C)c1C,1.5% (inactive)
11,O=C(Cc1c(F)cccc1Cl)Nc1ncc([N+](=O)[O-])s1,61.9% (active)
12,O=c1[nH]c(/C=C/c2cccc(Br)c2)nc2ccccc12,2.1% (inactive)
13,CC(NC(=S)Nc1ccccc1)C(c1cccs1)N1CCOCC1 (configuration not stated),0.1% (inactive)
14,COc1ccccc1N1CC(C(=O)Nc2nnc(SCC(=O)NC(C)C)s2)CC1=O (configuration not stated),0.4% (inactive)
15,Cc1ccc(-n2ncc3c2CC(C)(C)CC3NC(=O)CCc2cnn(C)c2)cc1 (configuration not stated),-0.7% (inactive)
16,CC[C@@H](C)[C@@H]1CN([C@@H](C)CN2CCC[C@H]2CN2C(N)=NC[C@H]2C(C)C)C(=N)N1CCc1ccc(Cl)c(Cl)c1,-0.6% (inactive)
17,CCOC(=O)c1c(NC(=O)COC(=O)c2ccc(S(=O)(=O)C(F)F)cc2)sc(C(=O)N(C)C)c1C,-0.1% (inactive)
18,CCOC(=O)N1CCC(NC(=O)C(NS(=O)(=O)c2ccc3c(c2)CCN3C(=O)CC)C(C)C)CC1 (configuration not stated),-0.2% (inactive)
19,CCO[C@H]1OC(C(=O)O)=C[C@@H](C2CCCCC2)[C@@H]1CCCO,-1.5% (inactive)
20,O=C1CCCCC1Sc1ccc(Cl)cc1[N+](=O)[O-] (configuration not stated),-0.4% (inactive)
21,COc1cccc(-c2cnc3c(NC(C)=O)cc(-c4cc(F)ccc4OC)cn23)c1,-0.3% (inactive)

row,SMILES,inhibition
1,CCc1cc2c(N3CCN(c4nnc(CC)s4)CC3)ncnc2s1,58.3% (active)
2,COc1cccc(NC(=O)c2ccccc2N(Cc2ccccc2)S(C)(=O)=O)c1,0% (inactive)
3,CC(=O)Nc1cc(-c2ccccc2N(C)C)cn2c(-c3ccc(F)c(Cl)c3)cnc12,0.4% (inactive)
4,CCN(CC)S(=O)(=O)c1ccc(N(C)CCc2ccc(OC)c(OC)c2)nc1,-2% (inactive)
5,Cc1cccc(NC(=S)N2CCC(c3nc4ccccc4s3)CC2)c1,3% (inactive)
6,N#C/C(=C(/O)Cc1cccc2ccccc12)c1nc2ccccc2s1,95.9% (active)
7,COC(=O)C1C(=O)NCC1c1ccc(OC)cc1 (configuration not stated),1.1% (inactive)
8,CCCN=C1NC(=O)C(CC(=O)NCCc2ccc(OC)c(OC)c2)S1 (configuration not stated),-0.3% (inactive)
9,CCSc1nsc(NC(=O)Nc2cccc(C(C)=O)c2)n1,87.2% (active)
10,OC(c1ccccc1)c1nccn1Cc1ccccc1 (configuration not stated),-1.7% (inactive)
11,CC(=O)c1cccc(NC(=O)c2cc(C)nn2-c2ccccc2)c1,-1.3% (inactive)
12,O=C(CN1CCN(C(=O)c2ccco2)CC1)Nc1ccc(Cl)c(C(F)(F)F)c1,-0.1% (inactive)
13,O=C(OC1CC2CC1[C@H]1CCCCN1C2=O)N1CCOCC1 (some centres not stated),-3% (inactive)
14,CC(C)N(Cc1ccccc1)C(=S)Nc1ccc(OC(F)F)cc1,5.8% (inactive)
15,N#Cc1c(-c2ccccc2)nc(SCc2cccc(C(F)(F)F)c2)[nH]c1=O,49.1% (inactive)
16,COc1ccc(S(=O)(=O)NCC2CCCN(C(=O)c3occc3C)C2)cc1 (configuration not stated),-0.5% (inactive)
17,O=C(/C=C(O)/C=C/c1ccc(O)cc1)/C=C/c1ccc(O)cc1,75.2% (active)
18,COc1cc(C(=O)Nc2cc(C(F)(F)F)ccc2-n2cncn2)cc(OC)c1OC,-0.1% (inactive)
19,COc1ccc(OC)c(S(=O)(=O)N(C)CC(=O)N2CCN(c3ccccc3)CC2)c1,-2.8% (inactive)
20,CCCCc1ccc(NC(=O)NCc2cccnc2)cc1,-0.3% (inactive)
